The values below come from PubChem BioAssay (NCI).

About 83,000 compounds went through this panel and 20% of them were active in at least one assay; those are over-represented in the sample as a whole.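 Plates (96-well) were seeded with cells, treated with compound at one concentration, and incubated for 48 hours before percent growth was determined.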 Unmarked numbers belong to inactive results. Calls of active or inactive are those of the source. Rule for the calls: active = growth percent below 10; inactive = the rest.

Among the test systems are SR leukemia; RPMI-8226 leukemia; OVCAR-8 ovarian; OVCAR-5 ovarian; OVCAR-4 ovarian; SK-OV-3 ovarian; IGROV1 ovarian; OVCAR-3 ovarian; HS 578T breast; NCI/ADR-RES ovarian; BT-549 breast; MDA-MB-435 melanoma; SW-620 colon; MCF7 breast; HCT-116 colon; HCC-2998 colon; KM12 colon; T-47D breast.
Experiment in all cases: NCI-60 one-dose screen, 48 h (100 = growth as untreated, 0 = no growth, -100 = all killed)
What all share (conditions): 10 µM unless noted

In the case of `O=C(NCc1ccccc1O)c1cccc2ccccc12`, the growth is 64.9% in the assay with SR leukemia; 38.6% in the assay with RPMI-8226 leukemia; 89.8% in the assay on OVCAR-8 ovarian; 108% in the assay on OVCAR-5 ovarian; 72.7% with OVCAR-4 ovarian; 89.5% in the assay on SK-OV-3 ovarian. Besides, the growth with IGROV1 ovarian is 62%; in the assay on OVCAR-3 ovarian, 56.4%; in the assay with HS 578T breast, 66.5%; in the assay with NCI/ADR-RES ovarian, 79.2%; in the assay with BT-549 breast it was 68.8%; with MDA-MB-435 melanoma, 76.9%. The growth in the assay with SW-620 colon is 87.6%; in the assay on MCF7 breast it was 83.9%; with HCT-116 colon, 69.1%; in the assay on HCC-2998 colon, 89.9%; in the assay with KM12 colon, 85%.
Regarding `CCCCC(=O)Nc1ncc(Cc2ccccc2Cl)s1`, the growth in the assay with SR leukemia is 25.8%; with RPMI-8226 leukemia, 49.2%; with OVCAR-8 ovarian, 49%; with OVCAR-5 ovarian, 59%; in the assay with OVCAR-4 ovarian it was 68.1%; with SK-OV-3 ovarian, 63.3%. Further, the growth in the assay with IGROV1 ovarian was 45.4%; in the assay on OVCAR-3 ovarian it was 30.1%; in the assay with HS 578T breast it was 31.3%; in the assay with NCI/ADR-RES ovarian, 23.7%; in the assay with BT-549 breast, 47.1%; in the assay with MDA-MB-435 melanoma, -31.8% (active). In addition, the growth is 24.5% in the assay with SW-620 colon; 17.8% with MCF7 breast; 21.2% in the assay with HCT-116 colon; 52.6% in the assay on HCC-2998 colon; 25.2% in the assay with KM12 colon.
For `COc1ccc2nc(SCC(=O)Nc3ccccc3C)[nH]c2c1`, the growth was 89.5% with SR leukemia; 90.1% in the assay on RPMI-8226 leukemia; 94.2% with OVCAR-8 ovarian; 99.6% in the assay on OVCAR-5 ovarian; 95.2% in the assay on OVCAR-4 ovarian; 105% in the assay with SK-OV-3 ovarian. In addition, the growth was 103% in the assay on IGROV1 ovarian; 107% in the assay with OVCAR-3 ovarian; 90.9% in the assay with HS 578T breast; 99% in the assay with NCI/ADR-RES ovarian; 97.6% in the assay with BT-549 breast; 97% in the assay on MDA-MB-435 melanoma. Moreover, the growth in the assay on SW-620 colon is 99.4%; in the assay on MCF7 breast it was 90.7%; with HCT-116 colon, 98.9%; in the assay on HCC-2998 colon it was 106%; in the assay on KM12 colon, 101%.
Turning to `Nc1c(C(=O)Nc2cccc3ncccc23)sc2nc3c(cc12)C(=O)CCC3`, the growth was 41.4% in the assay with SR leukemia; 59.6% in the assay on RPMI-8226 leukemia; 78.9% in the assay with OVCAR-8 ovarian; 69.8% in the assay on OVCAR-5 ovarian; 71.1% in the assay with OVCAR-4 ovarian; 21.3% in the assay with SK-OV-3 ovarian. For the same compound, the growth is 59% in the assay with IGROV1 ovarian; 37.4% in the assay on OVCAR-3 ovarian; 5.47% (active) with HS 578T breast; 72.8% with NCI/ADR-RES ovarian; 55.2% with BT-549 breast; -18.2% (active) with MDA-MB-435 melanoma. Besides, the growth is 39.1% in the assay with SW-620 colon; 25.2% in the assay on MCF7 breast; 44.1% with HCT-116 colon; 75.8% with HCC-2998 colon; 46.5% in the assay on KM12 colon.
Consider `CCOC(=O)C/C(=N\Nc1cc(=O)[nH]c2ccc(Cl)cc12)C(=O)OCC`, for which the growth in the assay with SR leukemia was 47%; in the assay on RPMI-8226 leukemia it was 57.2%; with OVCAR-8 ovarian, 110%; with OVCAR-5 ovarian it was 98.9%; in the assay with OVCAR-4 ovarian, 107%; with SK-OV-3 ovarian, 123%. The growth in the assay on IGROV1 ovarian is 97.6%; in the assay on OVCAR-3 ovarian, 110%; in the assay on HS 578T breast it was 94.9%; in the assay with NCI/ADR-RES ovarian, 95.8%; in the assay with BT-549 breast, 99.3%; in the assay with MDA-MB-435 melanoma, 102%. Besides, the growth was 93.8% in the assay with SW-620 colon; 96.5% in the assay with MCF7 breast; 100% with HCT-116 colon; 97.4% in the assay on HCC-2998 colon; 102% in the assay with KM12 colon.
In the case of `Fc1ccc2c(c1)c(-c1nc(-c3c[nH]c4ncccc34)cs1)cn2CCCN1CCOCC1`, the growth in the assay with SR leukemia was 12.1%; in the assay on RPMI-8226 leukemia, 36.6%; with OVCAR-8 ovarian, 59.7%; in the assay with OVCAR-5 ovarian, 82.3%; in the assay with OVCAR-4 ovarian it was 56.2%; with SK-OV-3 ovarian it was 81.6%. Further, the growth is 38.6% in the assay on IGROV1 ovarian; 59.8% in the assay with OVCAR-3 ovarian; 38.3% with HS 578T breast; 59.2% in the assay on NCI/ADR-RES ovarian; 69.5% in the assay on BT-549 breast; -17.1% (active) in the assay with MDA-MB-435 melanoma. In addition, the growth was 24.9% with SW-620 colon; 22% with MCF7 breast; 40.4% with HCT-116 colon; 74.3% in the assay on HCC-2998 colon; 22.5% with KM12 colon.
Take `N#Cc1nc2c(S(=O)(=O)c3ccccc3)c(N)n(Cc3cccnc3)c2nc1C#N`: the growth with SR leukemia was 36.1%; in the assay on RPMI-8226 leukemia it was 99.2%; in the assay with OVCAR-8 ovarian it was 70.9%; in the assay on OVCAR-5 ovarian it was 96.5%; in the assay on OVCAR-4 ovarian, 92.4%; in the assay on SK-OV-3 ovarian, 76.9%. For the same compound, the growth is 46.1% with IGROV1 ovarian; 73.4% in the assay on OVCAR-3 ovarian; 59.5% in the assay with HS 578T breast; 94.6% in the assay on NCI/ADR-RES ovarian; 58.6% in the assay with T-47D breast; 94.9% with MDA-MB-435 melanoma. Moreover, the growth with SW-620 colon is 77.7%; in the assay with MCF7 breast, 91.3%; in the assay on HCT-116 colon it was 98.2%; in the assay with HCC-2998 colon it was 104%; with KM12 colon, 102%.
In the case of `COc1ccc(/C(C)=C(\c2ccc(Cl)cc2)c2ccc(OCCN3CCCC3)cc2)cc1`, the growth is -21.6% (active) in the assay on SR leukemia; -20.3% (active) with RPMI-8226 leukemia; 51.6% in the assay with OVCAR-8 ovarian; 64.7% in the assay with OVCAR-5 ovarian; 63.5% in the assay on OVCAR-4 ovarian; 82.9% in the assay with SK-OV-3 ovarian. Also, the growth in the assay on IGROV1 ovarian was 48.9%; with OVCAR-3 ovarian, 63.7%; with HS 578T breast it was 51.5%; in the assay with NCI/ADR-RES ovarian, 70.6%; in the assay on BT-549 breast, 57.9%; with MDA-MB-435 melanoma, 39.2%. Moreover, the growth in the assay on SW-620 colon is 25.1%; in the assay on MCF7 breast, 13%; with HCT-116 colon, 23.6%; in the assay with HCC-2998 colon, 87%; in the assay on KM12 colon, 24.5%.
In the case of `O=C1/C(=C/c2ccccc2[N+](=O)[O-])COc2ccc(O)cc21`, the growth was 22.2% in the assay with SR leukemia; 3.29% (active) with RPMI-8226 leukemia; 6.3% (active) with OVCAR-8 ovarian; -19% (active) in the assay with OVCAR-5 ovarian; 15.6% in the assay on OVCAR-4 ovarian; 77.7% in the assay with SK-OV-3 ovarian. For the same compound, the growth in the assay on OVCAR-3 ovarian is 7.73% (active); with HS 578T breast, 5.1% (active); in the assay on NCI/ADR-RES ovarian, 2.55% (active); with T-47D breast it was 18%; in the assay on BT-549 breast, 26.7%; in the assay with MDA-MB-435 melanoma, -34.2% (active). The growth in the assay with SW-620 colon was -57.8% (active); in the assay on MCF7 breast, 10.9%; in the assay on HCT-116 colon, -13.8% (active); with HCC-2998 colon it was 29%; in the assay on KM12 colon, 25.4%.
